# Results published in the supplement of paper PMC7156485.
# Structures can show the parent of a compound that is named as a salt. ± gives the standard deviation of the averaged measurements.
# Key:
# Conditions in all cases: concentration: 10 µM; 24 h
# [1] = tested on: HCC1569; test: cell number relative to DMSO (% of DMSO); higher = more cells (less growth inhibition / toxicity)
# Method in brief: (§1)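 In 384-well plates holding 800 HCC1569 or TDF cells per well in RPMI with 10% FBS, compounds were tested at 10 µM for 24 h at 37 °C in triplicate. Fixation used 3.7% formaldehyde. Staining used a rabbit anti-H1.0 antibody with an AlexaFluor 647 secondary, plus DAPI. Each value, H1.0 nuclear intensity or cell number, is a median of replicates shown as percent of the plate control, and HCC1569 values were smoothed for positional effects.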
# [2] = tested on: TDF; test: as above
# Method in brief: as §1
# [3] = tested on: TDF; test: H1.0 immunofluorescence intensity relative to DMSO (% of DMSO); higher = stronger H1.0 induction, active = 120 or more
# Method in brief: as §1
# [4] = tested on: HCC1569; test: H1.0 immunofluorescence intensity relative to DMSO (% of DMSO); higher = stronger H1.0 induction, active = 140 or more
# Method in brief: as §1
# 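For H1.0 immunofluorescence intensity relative to DMSO in this document: TDF is a line of transformed human dermal fibroblasts of mesenchymal origin.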
# 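For cell number relative to DMSO in this document: TDF denotes transformed human dermal fibroblasts of mesenchymal origin.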
SMILES,cell number [1],cell number [2],H1.0 immunofluorescence intensity [3],H1.0 immunofluorescence intensity [4]
NC(=O)Nc1sc(-c2ccc(F)cc2)cc1C(N)=O,75.6,60.6,96.3 (inactive),177 (active)
"CC(=O)C(C)=O [2,3-Butanedione]",103,103,85.8 (inactive),92.3 (inactive)
Cc1nc2sccn2c(=O)c1CCN1CCC(=C(c2ccccc2)c2ccc(F)cc2)CC1 [Diacylglycerol kinase inhibitor I],87.2,111,96 (inactive),118 (inactive)
O=C1C(=Cc2ccc(O)c(O)c2)Oc2cc(O)ccc21 [Sulfuretine],98,102,93.3 (inactive),99.9 (inactive)
CN(C)CCC=C1c2ccccc2CCc2ccccc21.Cl [Amitriptyline.HCl],105,89.4,99.6 (inactive),123 (inactive)
CC1c2cccc(O)c2C(O)=C2C(=O)C3(O)C(O)=C(C(N)=O)C(=O)C(N(C)C)C3C(O)C21 (stereo not drawn) [Doxycycline],101,93.9,108 (inactive),115 (inactive)
CC(=O)NC(CSCC=C(C)CCC=C(C)CCC=C(C)CCC=C(C)C)C(=O)O (stereo not drawn),102,98.3,105 (inactive),95.9 (inactive)
COc1cc2c(cc1OC)C(=O)C(CC1CCN(Cc3ccccc3)CC1)C2.Cl.Cl (stereo not drawn) [Donepezil.HCl],101,114,95.8 (inactive),105 (inactive)
Cl.NC(N)=NCCNS(=O)(=O)c1cccc2cnccc12 [HA-1004 hydrochloride],103,116,87.2 (inactive),88.4 (inactive)
Cl.Cn1c(=O)c(Oc2ccc(F)cc2F)cc2cnc(NC3CCOCC3)nc21,99.9,99.2,89 (inactive),102 (inactive)
CC12CCC(=O)C=C1CCC1C2CCC2(C)C1CCC2(O)C(=O)CO (stereo not drawn) [Cortexolone],98.2,99.3,90.2 (inactive),96.2 (inactive)
NC1CONC1=O [D-Cycloserine],98.8,96.8,97.5 (inactive),92.1 (inactive)
CCCCCC(CC(=O)NO)C(=O)NC(C(=O)N1CCCC1CO)C(C)C (stereo not drawn) [Actinonin],101,89,108 (inactive),111 (inactive)
COC1C(OC(=O)C=CC=CC=CC=CC(=O)O)CCC2(CO2)C1C1(C)OC1CC=C(C)C (stereo not drawn) [Fumagillin],104 ± 1.1,98.7 ± 8.4,98.9 (inactive),91.2 (inactive)
CN(C)[C@@H]1CCc2[nH]c3ccc(NC(=O)c4ccc(F)cc4)cc3c2C1.Cl,99.2,90.8,94.9 (inactive),114 (inactive)
CC(=O)NC(C(=O)O)C(C)(C)SN=O (stereo not drawn) [S-Nitroso-N-acetylpenicillamine],105,109,90.5 (inactive),96.7 (inactive)
CN(C)CCC=C1c2ccccc2COc2ccc(CC(=O)O)cc21 [Olopatadine],102,106,90.3 (inactive),102 (inactive)
CC(C(O)c1ccc(O)cc1)N1CCC(Cc2ccccc2)CC1.CC(C(O)c1ccc(O)cc1)N1CCC(Cc2ccccc2)CC1.O=C(O)C(O)C(O)C(=O)O (stereo not drawn) [Ifenprodil tartrate],101,108,100 (inactive),96.7 (inactive)
CCCOc1ccc(C=C2SC(=O)NC2=O)cc1 [PIM1/2 Kinase Inhibitor VI],106,110,103 (inactive),98.1 (inactive)
CC(C=CC1=C(C)CCCC1(C)C)=CC=CC(C)=CC(=O)Nc1ccc(O)cc1 [Fenretinide],51.1,106,97.8 (inactive),181 (active)
"CC1CCC(C(C)(C)O)CC2=C1CCC2C (single isomer, unassigned; (-)) [(-)-Guaiol]",99.2,102,102 (inactive),106 (inactive)
CC1(NC2=NS(=O)(=O)c3sc(Cl)cc3N2)CC1,101,90.6,96.1 (inactive),94.7 (inactive)
CC(=O)OCC(=O)NCCCOc1cccc(CN2CCCCC2)c1.Cl [Roxatidine acetate.HCl],107,95.7,103 (inactive),99 (inactive)
NC(CC(=O)[O-])C(=O)O.NC(CC(=O)[O-])C(=O)O.[Mg+2] [magnesium bis[(3S)-3-amino-3-carboxypropanoate]],101,102,94.5 (inactive),109 (inactive)
COc1ccc2c(c1)c(CC(=O)N1CCOCC1)c(C)n2C(=O)c1ccc(Cl)cc1,102,104,94.6 (inactive),104 (inactive)
CCC=CCC(O)C=CC=CCC=CCC=CCCCC(=O)O (stereo not drawn),105,102,98.8 (inactive),94.3 (inactive)

SMILES,cell number [1],cell number [2],H1.0 immunofluorescence intensity [3],H1.0 immunofluorescence intensity [4]
CC(Cc1ccccc1)(NC(=O)CN)c1ccccc1.Cl (stereo not drawn),97.7,107,103 (inactive),91.3 (inactive)
Nc1nc(Cl)nc2c1ncn2C1OC(CO)C(O)C1F (stereo not drawn) [Clofarabine],90.6,45.3,119 (inactive),93.5 (inactive)
"O=c1cc(-c2ccccc2)oc2cc(O)c(O)cc12 [6,7-Dihydroxyflavone]",102,96.3,98.5 (inactive),101 (inactive)
CCCCCCC(C(C)O)n1cnc2c(N)ncnc21.Cl (stereo not drawn) [erythro-9-(2-Hydroxy-3-nonyl)adenine hydrochloride],104,108,90.1 (inactive),88.6 (inactive)
Cc1ccc(NC(=O)c2ccc(CN3CCN(C)CC3)cc2)cc1Nc1nccc(-c2cccnc2)n1 [Imatinib],101,101,107 (inactive),103 (inactive)
COc1cc2ncnc(Nc3ccc(Oc4ccccc4)cc3)c2cc1OC [Src Kinase Inhibitor I],88.6,94.7,106 (inactive),147 (active)
C1CCN2CC3CC(CN4CCCCC34)C2C1.O.O.O.O.O.O=S(=O)(O)O (stereo not drawn),103,94.3,107 (inactive),98.4 (inactive)
CC(COc1ccc(C=Cc2ccccc2)cc1)[N+](C)(C)C.[I-] (stereo not drawn),95.6,84.6,107 (inactive),110 (inactive)
COC(=O)Nc1nc2ccc(C(=O)c3cccs3)cc2[nH]1 [Nocodazole],59.5,10.9,157 (active),136 (inactive)
CC(N)=NCCCC[C@H](N)C(=O)O.Cl [L-N6-(1-Iminoethyl)lysine hydrochloride],103,109,84.8 (inactive),91.6 (inactive)
"C=C(C)C1CC=C(C(=O)O)CC1 (single isomer, unassigned; (-)) [(-)-Perillic acid]",104,104,95.9 (inactive),99.9 (inactive)
CCCCCC=CCC(O)C=Cc1cccc(CC(O)CCCCO)n1 (stereo not drawn),98.7 ± 2,108 ± 4.7,95.9 (inactive),113 (inactive)
CCNC1CC(C)S(=O)(=O)c2sc(S(N)(=O)=O)cc21.Cl (stereo not drawn) [Dorzolamide.HCl],97,87.9,100 (inactive),95.5 (inactive)
CC(C(O)c1ccc(O)cc1)N1CCC(Cc2ccccc2)CC1 (stereo not drawn) [Ifenprodil tartrate],104,102,94.5 (inactive),98.5 (inactive)
COc1ccc(CCN(C)CCc2ccc(OC)c(OC)c2)cc1OC.Cl [YS-035 hydrochloride],99.4,108,96.6 (inactive),98.3 (inactive)
O=C(O)C1CCCNC1 (racemic),109,103,97 (inactive),92.1 (inactive)
NCCS(=O)(=O)O [Taurine],98.1,112,96.4 (inactive),98.7 (inactive)
Nc1ncn(C2OC(CO)C(O)C2O)c(=O)n1 (stereo not drawn) [5-azacytidine],65.7,78,101 (inactive),150 (active)
Ic1cccc(CSc2nnc(-c3ccncc3)o2)c1 [GSK-3b Inhibitor II],93.5,106,102 (inactive),117 (inactive)
CC1OC(OCC2OC(Oc3cc(O)c4c(c3)OC(c3ccc(O)c(O)c3)CC4=O)C(O)C(O)C2O)C(O)C(O)C1O (stereo not drawn) [Eriocitrin],101,119,89 (inactive),84 (inactive)
CC(C)Cc1ccc(C(C)C(=O)NO)cc1 (stereo not drawn) [Ibuproxam],103,101,87.3 (inactive),95.2 (inactive)
CCCCOc1ccc(-c2cncc(C(=O)NCc3cccnc3N3CCOCC3)c2)cc1Cl,86.9,104,98.3 (inactive),150 (active)
CCN(CC)CCNC(=O)c1cc(Cl)c(N)cc1OC [Metoclopramide],102,105,97.1 (inactive),108 (inactive)
O=C1[N-]C(=O)C(c2ccccc2)(c2ccccc2)N1.[Na+] [Phenytoin sodium],99.9,111,99.8 (inactive),103 (inactive)
O=C1Cc2c([nH]c3ccc(Br)cc23)-c2ccccc2N1 [Kenpaulone],73.4,97.7,89.8 (inactive),83.4 (inactive)
Nc1nc(OCc2ccccc2)c2[nH]cnc2n1 [O6-benzylguanine],102,96.6,101 (inactive),95.8 (inactive)
